SKKanGAS inh = SKKanGAS growth inhibition. S. pyogenes SKKanGAS, kanamycin growth, BacTiter-Glo, 6 h. inhibition, % at 7.5 µM. actives 1.3% (n = 300,000). AID 1662;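 active = mean replicate score, as percent of positive control median, at least 50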;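 also: strain carries kanamycin resistance gene driven by streptokinase promoter and grows in 40 µg/ml kanamycin; loss of luminescence reflects streptokinase promoter inhibition or plain growth inhibition; 0% = median of DMSO wells and 100% = positive control at its reference dose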
tim23-1 inh = inhibits growth of tim23-1 mutant yeast | AID 463212 | inhibition, % at 20 µM | actives 1.3% (n = 330,000) | S. cerevisiae tim23-1 growth, BacTiter-Glo luminescence, 24 h;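 active = growth inhibition of the mutant yeast at or above 50%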;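 also: temperature-sensitive mutant grown at 25 °C; plate controls were DMSO-treated mutant yeast for no effect and medium wells lacking yeast for full effect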
TIM10 inh = inhibits growth of TIM10 yeast strain; actives 1.4% (n = 330,000); inhibition, % at 10 µM; S. cerevisiae TIM10 strain growth, BacTiter-Glo luminescence, 24 h; AID 463195;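 active = inhibition of 40% or more at the single tested concentration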;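 also: wild-type TIM10 isogenic control strain grown at permissive 25 °C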
tim10-1 inh = growth inhibitors of tim10-1 mutant yeast | S. cerevisiae tim10-1 ts strain growth, BacTiter-Glo, 24 h | inhibition, % at 20 µM | actives 2.2% (n = 330,000) | AID 463190;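 active = inhibition of at least 40%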;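 also: mutant grown at 25 °C; 0% = DMSO wells with yeast and 100% = wells holding no yeast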
PfHsp90 set2 = inhibits growth of yeast expressing Plasmodium falciparum Hsp90; S. cerevisiae expressing PfHsp90, BacTiter-Glo ATP, 48 h; yeast lacking PDR1 and PDR3 efflux regulators; inhibition, % at 9.4 µM; actives 0.32% (n = 310,000); AID 504621;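 active = every replicate shows inhibition above about 80%, whatever the replicate mean, limit read from the data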;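 also: 0% = DMSO neutral controls and 100% = 20 µM radicicol positive controls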
ATG4B inhibitor = ATG4B (human) cysteine protease inhibition; inhibition, % at 8.33 µM; actives 0.51% (n = 340,000); AID 504462; ATG4B cleavage of LC3-PLA2, NBD-HPC fluorescence, 1 h; in the data active = inhibition above about 40%
Target sequence (Q9Y4P1 whole entry, looked up): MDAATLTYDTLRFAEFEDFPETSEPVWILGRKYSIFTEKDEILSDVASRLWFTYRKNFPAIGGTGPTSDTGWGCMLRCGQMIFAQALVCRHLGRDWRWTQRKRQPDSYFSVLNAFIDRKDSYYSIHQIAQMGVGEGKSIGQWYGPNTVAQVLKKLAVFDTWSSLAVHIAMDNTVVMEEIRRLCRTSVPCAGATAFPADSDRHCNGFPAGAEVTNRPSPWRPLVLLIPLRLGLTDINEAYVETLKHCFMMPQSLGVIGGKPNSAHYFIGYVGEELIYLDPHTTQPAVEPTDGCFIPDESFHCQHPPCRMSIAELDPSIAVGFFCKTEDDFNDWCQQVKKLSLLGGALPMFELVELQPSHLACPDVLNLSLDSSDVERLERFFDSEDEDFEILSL
Numbers without * were called inactive. Rows were chosen to be rich in hits. Some 4.7% of all compounds tested hit in one or more screens of this group.

Results for CCCCCc1ccc(OCCOCCn2c[n+](C)c3ccccc32)c(CCCCC)c1 ?
SKKanGAS inh: 84.5*; PfHsp90 set2: 20.5; ATG4B inhibitor: 16.8

What do the screens show for `On1ccccc1=S`?
PfHsp90 set2: 107.4*; ATG4B inhibitor: 4.4

How did COc1ccc(NC(=S)N=Nc2c(O)[nH]c3ccccc23)cc1 do in these assays?
SKKanGAS inh: 94.8*; tim23-1 inh: 4.7; TIM10 inh: 13.5; tim10-1 inh: 12.8; PfHsp90 set2: 10.7; ATG4B inhibitor: -3.1

What do the screens show for `Cn1c(CNC(=O)CNC(=O)c2ccc(F)cc2)cc(=O)n(C)c1=O`?
SKKanGAS inh: 56.4*; tim23-1 inh: -1.5; TIM10 inh: 5.3; tim10-1 inh: 6.1; PfHsp90 set2: 7.4; ATG4B inhibitor: -8.9

How did COc1ccc(/C=C/C(=O)c2c(C)nc3ccccn23)cc1 do in these assays?
SKKanGAS inh: 51.2*; tim23-1 inh: 21.6; TIM10 inh: 17.2; tim10-1 inh: 22.7; ATG4B inhibitor: -0.9

What do the screens show for `CC(C)C[C@H](NC(=O)c1nc[nH]c1C(=O)NC1CCN(C(=O)OC(C)(C)C)CC1)C(=O)OCc1ccccc1`?
SKKanGAS inh: 72.6*; tim23-1 inh: 23.2; TIM10 inh: 27.1; tim10-1 inh: 16.6; PfHsp90 set2: -14.3; ATG4B inhibitor: -3.4

How did N/C(=N\OC(=O)C12CC3CC(CC(C3)C1)C2)c1cccnc1 do in these assays?
SKKanGAS inh: 0.7; tim23-1 inh: 38.0; TIM10 inh: 33.5; tim10-1 inh: 35.1; PfHsp90 set2: 9.5; ATG4B inhibitor: 9.0

What do the screens show for `COc1ccccc1CNC(=O)c1cccc(-c2ccc(C)c3ccccc23)n1`?
SKKanGAS inh: 20.1; tim23-1 inh: -0.2; TIM10 inh: -4.6; tim10-1 inh: -13.4

Results for COc1ccc(-c2ccc([C@H]3[C@@H]4C=CCC[C@@]4(C)C(=O)N3Cc3ccccc3)c(F)c2)cc1OC ?
SKKanGAS inh: 52.2*; tim23-1 inh: -2.8; TIM10 inh: 5.8; tim10-1 inh: 2.5; PfHsp90 set2: -7.8; ATG4B inhibitor: 34.4

How did CSc1ccc(C2N=C(c3ccccc3)NO2)cc1 (stereo not given) do in these assays?
SKKanGAS inh: -3.4; tim23-1 inh: 20.8; TIM10 inh: 25.8; tim10-1 inh: -7.9; PfHsp90 set2: 17.6; ATG4B inhibitor: 3.4

What do the screens show for `O=c1[nH]c(N/N=C/c2ccccc2Br)nnc1-c1ccccc1`?
SKKanGAS inh: 2.1; tim23-1 inh: -1.5; TIM10 inh: -5.6; tim10-1 inh: 14.6; PfHsp90 set2: 4.2; ATG4B inhibitor: -7.4

What do the screens show for `O=S(=O)(NC1CCCCC1N1CCN(c2ccc(F)cc2)CC1)c1ccc(Cl)cc1` (stereo not given)?
SKKanGAS inh: -0.3; tim23-1 inh: 42.9; TIM10 inh: 20.1; tim10-1 inh: 37.8; PfHsp90 set2: -7.2; ATG4B inhibitor: -1.7

What do the screens show for `CN1CCN(c2nc(-c3cc4ccccc4o3)cs2)CC1`?
SKKanGAS inh: -0.2; tim23-1 inh: 22.3; TIM10 inh: 14.4; tim10-1 inh: 25.4; PfHsp90 set2: -24.3; ATG4B inhibitor: -4.0

Results for CC(=O)c1nn(-c2cccc(Br)c2)cc1C(=O)c1ccc(Cl)cc1 ?
SKKanGAS inh: -13.8; tim23-1 inh: -8.7; TIM10 inh: 5.6; tim10-1 inh: 9.0; PfHsp90 set2: -0.6; ATG4B inhibitor: -0.4

What do the screens show for `CCc1ccc(/C=C2\SC(=S)N(CCCC(=O)Nc3ccccc3C(=O)O)C2=O)cc1`?
SKKanGAS inh: 65.6*; tim23-1 inh: 39.8; TIM10 inh: 12.8; tim10-1 inh: 31.5; PfHsp90 set2: -12.6; ATG4B inhibitor: 21.2

Results for COc1ccc(C)cc1NC(=O)NC1CCCc2ccccc21 (stereo not given) ?
SKKanGAS inh: 51.4*; tim23-1 inh: -3.7; TIM10 inh: 7.8; tim10-1 inh: -0.7; PfHsp90 set2: -4.1; ATG4B inhibitor: 30.7

What do the screens show for `COc1ccc(/C=N/n2c(C)nc3c([nH]c4ccccc43)c2=O)cc1CN1CCCC(C)(C)C1`?
SKKanGAS inh: 69.7*; tim23-1 inh: 12.6; TIM10 inh: -9.4; tim10-1 inh: 13.3; PfHsp90 set2: 5.5; ATG4B inhibitor: 0.0

How did O=c1c2ccccc2nc(-c2ccccc2)n1/N=C/c1ccc([N+](=O)[O-])cc1 do in these assays?
SKKanGAS inh: 0.9; tim23-1 inh: 1.4; TIM10 inh: 8.9; tim10-1 inh: 19.0; PfHsp90 set2: 7.9; ATG4B inhibitor: 17.7

Results for Cc1cccc(Nc2nc(N)nc(CN3CCN(c4ccc(F)cc4)CC3)n2)c1 ?
SKKanGAS inh: 64.8*; tim23-1 inh: 20.4; TIM10 inh: 18.9; tim10-1 inh: 28.7; ATG4B inhibitor: 3.3

Results for N#C/C(=C(/O)CN1CCN(c2ccccc2F)CC1)c1nc(-c2ccccc2)cs1 ?
SKKanGAS inh: 55.3*; tim23-1 inh: 6.9; TIM10 inh: -6.5; tim10-1 inh: 23.5; PfHsp90 set2: -50.5; ATG4B inhibitor: 12.2

How did O=C(CSc1nc(-c2ccc(Cl)cc2)[nH]c(=O)n1)Nc1cccc(Cl)c1 do in these assays?
SKKanGAS inh: 58.5*; tim23-1 inh: 17.9; TIM10 inh: 28.4; tim10-1 inh: 9.3; PfHsp90 set2: 0.5; ATG4B inhibitor: 17.9

Results for CC(=O)NC(=S)NNC(=O)C(c1ccccc1)c1ccccc1 ?
SKKanGAS inh: 80.2*; tim23-1 inh: 12.1; TIM10 inh: 30.7; tim10-1 inh: 27.4; PfHsp90 set2: -8.4; ATG4B inhibitor: 0.4

Results for CCc1cccc2c(C(=O)C(F)(F)F)cn(CC(=O)NCC3CCCO3)c12 (stereo not given) ?
SKKanGAS inh: -8.9; tim23-1 inh: 7.2; TIM10 inh: 6.0; tim10-1 inh: 12.6; PfHsp90 set2: 11.1; ATG4B inhibitor: -0.9

How did CCCC(=O)C1=C(O)C(c2cccc(Oc3ccccc3)c2)CCC1=O (stereo not given) do in these assays?
SKKanGAS inh: 29.5; tim23-1 inh: 13.4; TIM10 inh: -2.7; tim10-1 inh: 29.2; PfHsp90 set2: -0.8; ATG4B inhibitor: 3.4

What do the screens show for `O=C(O)c1ccc(/C=C2/SC(=S)N(Cc3ccccc3)C2=O)cc1`?
SKKanGAS inh: 5.5; PfHsp90 set2: -42.1; ATG4B inhibitor: 3.8

Results for Fc1ccc(-c2nc3n(n2)Cc2ccccc2-3)cc1 ?
SKKanGAS inh: 17.0; tim23-1 inh: 16.4; TIM10 inh: 4.4; tim10-1 inh: 23.2; PfHsp90 set2: 50.5; ATG4B inhibitor: 15.3

How did COc1ccc(C(=O)NC(=S)NNC(=O)c2c(-c3ccccc3)noc2C)cc1OC do in these assays?
SKKanGAS inh: 91.3*; tim23-1 inh: -8.8; TIM10 inh: 19.7; tim10-1 inh: 7.1; PfHsp90 set2: 21.8; ATG4B inhibitor: -13.3

Bioassay records deposited in PubChem by several laboratories.
